Measurements as given in PubChem BioAssay.
Where “and” joins values, the source holds several entries; their conditions need not be identical. Equal values may be shown once.

Experiments:
[1] = tested on: Botulinum neurotoxin type F light chain protease (Clostridium botulinum); assay: Clostridium botulinum type F light chain protease inhibitors, microsphere substrate cleavage, validation (AID 588459); details: multiplex microsphere protease substrate cleavage assay, flow cytometry; at 10 µM; hits give high values
[2] = molecular target: Botulinum neurotoxin type A (Clostridium botulinum) (UniProt P0DPI0); assay: BoNT/A light chain protease inhibitors, biochemical, multiplex microsphere flow cytometry, validation set (AID 588460); details: at 10 µM, hits give high values
[3] = molecular target: Lethal factor (Bacillus anthracis) (UniProt P15917); assay: Bacillus anthracis lethal factor inhibition, microsphere flow cytometry protease assay, validation at 10 µM (AID 588461); details: multiplex microsphere protease cleavage assay, hits give high values

Measured: inhibition

Botulinum neurotoxin type A (Clostridium botulinum), sequence (P0DPI0 whole entry, looked up): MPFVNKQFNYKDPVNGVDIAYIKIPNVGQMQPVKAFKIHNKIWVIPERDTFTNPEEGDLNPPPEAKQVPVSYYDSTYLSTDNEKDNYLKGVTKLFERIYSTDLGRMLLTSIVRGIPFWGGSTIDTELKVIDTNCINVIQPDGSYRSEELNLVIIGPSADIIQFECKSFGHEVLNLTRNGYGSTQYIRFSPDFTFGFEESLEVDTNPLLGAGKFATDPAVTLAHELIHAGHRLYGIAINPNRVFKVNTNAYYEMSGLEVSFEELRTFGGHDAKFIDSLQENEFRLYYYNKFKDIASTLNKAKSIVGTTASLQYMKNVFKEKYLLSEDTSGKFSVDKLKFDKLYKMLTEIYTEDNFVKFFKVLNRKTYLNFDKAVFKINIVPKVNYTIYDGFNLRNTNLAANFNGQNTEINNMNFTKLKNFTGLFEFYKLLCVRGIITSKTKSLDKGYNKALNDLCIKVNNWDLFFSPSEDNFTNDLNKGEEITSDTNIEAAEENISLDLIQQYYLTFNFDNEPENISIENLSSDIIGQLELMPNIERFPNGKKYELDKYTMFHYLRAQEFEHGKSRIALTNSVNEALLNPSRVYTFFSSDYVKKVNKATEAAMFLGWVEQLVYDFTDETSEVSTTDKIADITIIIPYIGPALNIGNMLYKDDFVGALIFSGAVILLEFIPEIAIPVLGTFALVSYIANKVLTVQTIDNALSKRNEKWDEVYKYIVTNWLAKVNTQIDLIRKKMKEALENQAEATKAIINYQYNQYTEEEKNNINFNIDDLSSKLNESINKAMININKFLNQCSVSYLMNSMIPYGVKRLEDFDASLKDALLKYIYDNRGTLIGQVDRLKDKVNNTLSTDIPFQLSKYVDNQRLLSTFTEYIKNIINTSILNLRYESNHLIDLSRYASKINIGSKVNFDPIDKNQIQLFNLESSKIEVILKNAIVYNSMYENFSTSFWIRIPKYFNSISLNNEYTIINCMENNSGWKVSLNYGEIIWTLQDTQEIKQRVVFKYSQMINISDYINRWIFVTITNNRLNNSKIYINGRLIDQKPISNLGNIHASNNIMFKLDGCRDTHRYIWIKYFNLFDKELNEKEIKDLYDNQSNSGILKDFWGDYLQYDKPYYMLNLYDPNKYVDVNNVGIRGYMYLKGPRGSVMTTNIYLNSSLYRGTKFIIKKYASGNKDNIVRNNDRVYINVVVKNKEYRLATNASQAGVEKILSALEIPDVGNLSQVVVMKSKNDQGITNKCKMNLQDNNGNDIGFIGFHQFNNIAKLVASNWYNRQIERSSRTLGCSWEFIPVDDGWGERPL
Lethal factor (Bacillus anthracis), sequence (P15917 whole entry, looked up): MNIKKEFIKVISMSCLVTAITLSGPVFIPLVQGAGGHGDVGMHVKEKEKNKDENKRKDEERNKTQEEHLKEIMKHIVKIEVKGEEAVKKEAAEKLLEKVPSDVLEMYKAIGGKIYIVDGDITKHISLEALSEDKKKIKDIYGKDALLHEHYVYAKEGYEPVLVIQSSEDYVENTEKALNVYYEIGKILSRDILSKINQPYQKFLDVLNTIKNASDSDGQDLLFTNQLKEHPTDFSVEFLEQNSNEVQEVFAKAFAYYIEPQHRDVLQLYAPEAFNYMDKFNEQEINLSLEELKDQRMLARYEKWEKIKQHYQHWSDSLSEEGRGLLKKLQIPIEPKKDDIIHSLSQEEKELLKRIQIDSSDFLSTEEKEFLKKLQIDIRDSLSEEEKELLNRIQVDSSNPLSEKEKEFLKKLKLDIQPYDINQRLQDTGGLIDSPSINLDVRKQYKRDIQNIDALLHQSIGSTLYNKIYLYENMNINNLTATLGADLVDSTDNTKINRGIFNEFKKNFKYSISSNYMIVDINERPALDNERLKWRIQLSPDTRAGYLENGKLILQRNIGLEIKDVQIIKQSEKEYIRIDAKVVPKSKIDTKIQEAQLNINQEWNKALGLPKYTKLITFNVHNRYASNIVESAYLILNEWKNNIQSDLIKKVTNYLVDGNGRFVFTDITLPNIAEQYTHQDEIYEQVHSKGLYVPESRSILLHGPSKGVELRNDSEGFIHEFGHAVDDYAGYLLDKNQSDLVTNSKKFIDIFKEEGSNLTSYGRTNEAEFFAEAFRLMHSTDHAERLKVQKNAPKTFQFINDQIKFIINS

N#Cc1c2c(c(-c3ccccc3)[nH]c1=O)CCCC2
inactive: [1] -7.4% | [2] -0.9% | [3] 2.3%

CCc1cc2c(=O)c(-c3nc4ccccc4n3C)coc2c(CN2CCN(C)CC2)c1O
inactive: [1] -0.9% | [2] 0.3% | [3] -2.8%

CCCC(=O)O[C@]1(C(=O)CCl)[C@@H](C)C[C@H]2[C@@H]3CCC4=CC(=O)C=C[C@]4(C)[C@@]3(F)C(=O)C[C@@]21C
inactive: [1] 0.9% | [2] -0.6% | [3] 1%

c1ccc(CNc2ncnc3nc[nH]c23)cc1
inactive: [1] -7.5% | [2] -1.3% | [3] -4.8%

OCCC1CN(Cc2ccccc2-c2ccco2)CCN1C1CCCC1 (configuration not stated)
inactive: [1] 4.4% | [2] 0.5% | [3] 5.3%

Nc1ccc2[nH]ncc2c1
inactive: [1] -1.8% | [2] -1.3% | [3] 2.9%

Cc1ccc(S(=O)(=O)Nc2ccc(S(=O)(=O)Nc3cc(C)nc(C)n3)cc2)cc1
inactive: [1] -1.8% | [2] 0.6% | [3] 0.7%

Cc1cccc(N(C)C(=S)Oc2ccc3ccccc3c2)c1
inactive: [1] -0.1% | [2] -0.6% | [3] -4.3%

COc1ccc(-c2coc3c(CN4CCOCC4)c(O)ccc3c2=O)cc1
inactive: [1] 2.6% | [2] 0.6% | [3] 4.1%

CN(C)CC/C=C1\c2ccccc2COc2ccccc21
inactive: [1] -0.1% | [2] -0.5% | [3] 2.2%

CC(=O)OCC(=O)C1=CCC2C3CCC4=CC(=O)C=CC4(C)C3(F)C(OC(C)=O)CC12C (configuration not stated)
inactive: [1] 0.8% | [2] -0.6% | [3] 2.4%

Fc1cc(F)cc(NC(=S)NCCCN2CCOCC2)c1
inactive: [1] 0.9% | [2] -0.7% | [3] -2.9%

COc1ccc(C(=O)c2oc3ccc(Br)cc3c2NC(C)=O)cc1
inactive: [1] 0.3% | [2] -1.1% | [3] -3.6%

CC(=O)N(C(C)=O)c1nc2nc(C)cc(C)n2n1
inactive: [1] 5.2% | [2] 0.6% | [3] 1.4%

CCOC(=O)C(NC(=O)CCC(=O)Nc1ccc(S(N)(=O)=O)cc1)C(O)c1ccccc1 (configuration not stated)
inactive: [1] -0.5% | [2] -1% | [3] 5.9%

CC(=O)N1CC23C=CC(CC2CC12CCCCCC2)O3 (configuration not stated)
inactive: [1] 1.3% | [2] -1.4% | [3] 1.3%

C[C@H]1O[C@H]1P(=O)(O)O
inactive: [1] -0.1% | [2] 1.1% | [3] -2%

CN(C)C(=O)Oc1cccc([N+](C)(C)C)c1
inactive: [1] 0.7% and -1.3% | [2] 0.2% and -0.7% | [3] 1.5% and 2.9%

CC(=O)OC[C@H]1O[C@@H](Sc2cccc3cccnc23)[C@H](OC(C)=O)[C@@H](OC(C)=O)[C@H]1OC(C)=O
inactive: [1] -3.9% | [2] -0.4% | [3] 0.7%

Cc1cc(C)cc(Nc2nc3c([nH]2)c(=O)n(C)c(=O)n3C)c1
inactive: [1] -0.8% | [2] 0.5% | [3] 4.9%

Oc1[nH]c2ccccc2c1N=Nc1ccccc1
inactive: [1] -2.7% | [2] -0.4% | [3] 1.4%

Cc1nc(C)c(C)nc1C
inactive: [1] -1.1% | [2] -0.9% | [3] -9.1%

CN1CCC(OC(c2ccccc2)c2ccccc2)CC1
inactive: [1] -0.8% | [2] -0.5% | [3] -5.1%

CC(=O)N/C(=C/c1ccc2c(c1)OCO2)C(=O)NCCO
inactive: [1] 3.7% | [2] 0.6% | [3] 1%

Cc1cnc(N)c2c(=O)oc3ccccc3c12
inactive: [1] 1.3% | [2] 0.4% | [3] -4.6%

O=C(O)[C@H](Cc1ccccc1)NC(=O)N1CCC(Cc2ccccc2)CC1
inactive: [1] 5.5% | [2] 0.9% | [3] -2.3%

COc1cccc(CN2C(=O)N(C(C)C)C(N(O)C(=O)NC(C)C)C2(C)C)c1OC (configuration not stated)
inactive: [1] -1.7% | [2] -0.8% | [3] -2.1%

CN(C)C(=O)C(CCN1CCC(O)(c2ccc(Cl)cc2)CC1)(c1ccccc1)c1ccccc1
inactive: [1] -1.4% | [2] -1.4% | [3] 7.3%

COc1cc(C2Nc3ccccc3NC3=C2C(=O)CC(c2ccc(OC)c(OC)c2)C3)ccc1O (configuration not stated)
inactive: [1] -5.5% | [2] -0.9% | [3] 0%

CCOC(=O)c1ccccc1NC(=O)c1ccc(F)cc1
inactive: [1] -1.8% | [2] -1% | [3] -0.1%

O=C1CCc2cc(OCCCCc3nnnn3C3CCCCC3)ccc2N1
inactive: [1] -0.2% | [2] -0.9% | [3] -5.5%

CCn1c(N2CCN(CC(=O)c3c(C)n(C)c4ccc(OC)cc34)CC2)nc2c1c(=O)[nH]c(=O)n2C
inactive: [1] -1.4% | [2] -0.8% | [3] -10.7%

COc1cc2c(cc1OC)-c1cc(OCc3ccccc3Cl)nc(=O)n1CC2
inactive: [1] -0.4% | [2] 0.1% | [3] 0.1%

COc1cc(NC(=O)COc2ccccc2)c(OC)cc1NC(C)=O
inactive: [1] -2.2% | [2] 1.2% | [3] -8.3%

Cc1ccc(S(=O)(=O)N[C@@H](Cc2ccccc2)C(=O)CCl)cc1
inactive: [1] -3.3% | [2] 1.2% | [3] 3.4%

CC(=O)SC1CC2=CC(=O)CCC2(C)C2CCC3(C)C(CCC34CCC(=O)O4)C12 (configuration not stated)
inactive: [1] 0% | [2] 0.1% | [3] -5.9%

O=c1ccc2ccccc2o1
inactive: [1] -3% | [2] -1.4% | [3] -1.4%

CN(C)C(=O)Oc1ccc[n+](C)c1
inactive: [1] -1.5% | [2] -0.6% | [3] -0.5%

Cc1cccc(OCC(=O)Nc2ccc(C(=O)NCC(C)C)cc2)c1
inactive: [1] 4.2% | [2] 0.3% | [3] -4.3%

C=CCNC(=O)c1ccc(-c2cccc([N+](=O)[O-])c2)o1
inactive: [1] -1.3% | [2] -0.6% | [3] -3%

Cc1nc(N)nc2c1CCCC2
inactive: [1] 2.4% | [2] 1.2% | [3] 4.9%

CN1[C@@H](CC(=O)c2ccccc2)CCC[C@H]1C[C@H](O)c1ccccc1
inactive: [1] 3.2% | [2] -1% | [3] -2.2%

COc1ccc(CN(CCC(c2ccccc2)c2ccc(OC(C)C)cc2)C(=O)CCl)cc1OC (configuration not stated)
inactive: [1] -3.8% | [2] 0.3% | [3] -6.4%

Cc1cccc2c1CC(C)(C)N/C2=C\C(N)=O
inactive: [1] 1% | [2] 1% | [3] -3.4%

CC(=O)NC1C(OCc2ccccc2)OC(COC(C)=O)C(OC(C)=O)C1OC(C)=O (configuration not stated)
inactive: [1] -1.4% | [2] -1.9% | [3] -2.2%

CCn1c(=N)c(C(=O)NC)cc2c(=O)n3cccc(C)c3nc21
inactive: [1] 3.8% | [2] 3.8% | [3] 5.6%

Cc1ccc2nc3c(cc(C(=O)NCC4CCCO4)c(=N)n3CCCOC(C)C)c(=O)n2c1 (configuration not stated)
inactive: [1] 3.3% | [2] -0.1% | [3] -4%

CCOc1cc(C)cc2oc(=O)cc(-c3ccccc3)c12
inactive: [1] -2.2% | [2] -0.6% | [3] -4.4%

Cc1cc(=O)[nH]c(=S)[nH]1
inactive: [1] -3.5% | [2] -3.3% | [3] -7.5%

COc1ccc(C(=O)C2CCCCC2=O)cc1 (configuration not stated)
inactive: [1] 1.5% | [2] 0.2% | [3] -1.2%

CC1COc2c(N3CCN(C)CC3)c(F)cc3c(=O)c(C(=O)O)cn1c23 (configuration not stated)
inactive: [1] -0.1% | [2] -0.3% | [3] 3.1%

O=C(CC(C(=O)O)c1c[nH]c2ccccc12)c1ccccc1 (configuration not stated)
inactive: [1] 0.3% | [2] 2% | [3] 6.4%

N=c1c[n+](N2CCOCC2)[n-]o1
inactive: [1] -6.3% | [2] 0.1% | [3] 0.2%

CCc1nc(N)nc(N)c1-c1ccc(Cl)cc1
inactive: [1] 0.4% | [2] -0.6% | [3] -2.6%

CCOc1ccc(C(=O)NC(C)C2COc3ccccc3O2)cc1 (configuration not stated)
inactive: [1] -6.8% | [2] -0.6% | [3] -4.7%

O=C(O)Cc1ccc(O)c(F)c1
inactive: [1] 2.3% | [2] -0.5% | [3] -3.6%

O=C(NCCc1c[nH]c2ccccc12)OCCSS(=O)(=O)O
inactive: [1] -4.5% | [2] -0.2% | [3] 3.7%

COCc1cc(=O)[nH]c(Nc2nc3ccccc3o2)n1
inactive: [1] -3.7% | [2] -0.7% | [3] 0.7%

COCCn1c(SCCOc2ccccc2)nc2ccccc2c1=O
inactive: [1] 1.6% | [2] -0.3% | [3] -1.1%

COc1cccc(NC(=O)C2CC(=O)OC23CCOC(C)(C)C3)c1 (configuration not stated)
inactive: [1] -5.5% | [2] -1.3% | [3] -8.2%

CCC(C)NCCOc1ccccc1C (configuration not stated)
inactive: [1] 1.2% | [2] -0.1% | [3] 5.2%

O=C(OCC1CCCN2CCCCC12)c1ccc2c(c1)OCO2 (configuration not stated)
inactive: [1] -1.9% | [2] -1.6% | [3] -6.7%

COc1ccc(C(=O)Nc2cccc3cccnc23)cc1OC
inactive: [1] -2.2% | [2] -2.2% | [3] -4.6%

COc1cc2c(cc1OC)/C(=C/c1ccc(Cl)cc1)C(=O)OC2
inactive: [1] -0.2% | [2] 0.8% | [3] -1.5%
